About 420 (0.12%) of roughly 340,000 compounds were called active. Another 10% or so got no clear call; they are omitted. This is one part of a sample in which actives are shown more often than they occur. A number with no mark means an inactive call. Calls follow the shape of the dose curve; as a rule, active = well fitted activation curve with a large enough effect; inconclusive = small, poorly fitted or top-dose-only effect, or another doubt; inactive = no such curve, though single readings can be large or run the other way; cell line not stated here.
Assay: qHTS for Agonist of gsp, the Etiologic Mutation Responsible for Fibrous Dysplasia/McCune-Albright Syndrome: qHTS; also: nearly all actives have a fitted effect of over 60% in size;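 as to activation (cAMP increase): phosphodiesterase inhibitor Ro 20-1724 added with compounds to block cAMP breakdown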
Settings: gsp mutant cells, cAMP HTRF, 30 min; series mostly up to 76.9 µM; activation (cAMP increase): at the top concentration
Description: McCune-Albright syndrome (MAS) is a rare disease caused by somatic mutations in Gsgsp), a widely expressed protein central in signal transduction from G-coupled protein receptors (GPCRs). The disease symptoms are diverse, owing to the fact that the patients are mosaics with varying degrees of tissue involvement. Greater than 90% of the mutations in Gs in MAS occur at the R201 position and are equally divided between R201H and R201C. The R201 residue is central in the intrinsic GTPase activity of Gs and the H and C mutations lead to loss of, or impairment of, the GTPase activity. The intrinsic GTPase activity is necessary to terminate the interaction between Gs and adenylate cyclase, and to terminate the cAMP-mediated signaling of the given GPCR pathway. Thus, these activating mutations lead to ligand-independent activation of GPCR pathways. The tissue phenotype is determined by the role of Gs in the function of a given cell, and excess Gs/cAMP signaling in that cell. For example, pituitary somatotrophs overproduce growth hormone in a growth hormone releasing hormone-independent fashion, and gigantism/acromegaly ensues. Skeletal stem cells in the bone marrow behave as if they are under constant parathyroid hormone stimulation and fail to differentiate into osteoblasts and osteocytes, and proliferate as immature osteogenic cells and lead to the marrow fibrosis of fibrous dysplasia of bone. The goal of this project is to identify molecules with stimulatory activity at gsp mutations that will not only allow for in-depth study of the underlying molecular and cellular pathophysiology, but also serve as compounds from which drugs to treat FD/MAS can be developed NIH Chemical Genomics Center [NCGC] NIH Molecular Libraries Probe Centers Network [MLPCN] MLPCN Grant: IRP-FT-DE-2011-01 Assay Submitter (PI): Michael Collins, NIDCR
1.#Seed 2000 cells/well in 6 ul DMEM 10% FBS, 1% Pen/Strep, 0.5 mg/ml G418 2.#Incubate 16-24 hr at 37C, 5% CO2, 95% humidity 3.#Aspirate leaving 1 ul residual volume 4.#Dispense 5 ul/well DPBS + 1 mM CaCl2, 0.5 mM MgCl2, 0.05% BSA, 0.005% Tween 20 5.#Aspirate leaving 2 ul residual volume 6.#Dispense 23 nl/well compounds in DMSO 7.#Dispense 1 ul/well 300 uM Ro-20174 in DMEM 10% FBS 8.#Incubate 30 min at 37C, 5% CO2, 95% humidity 9.#Dispense 1.5 ul/well HTRF reagent: cAMP-d2 in lysis buffer 10.#Dispense 1.5 ul/well HTRF reagent: anti-cAMP antibody-K in lysis buffer 11.#Incubate 30 min at room temperature 12.#Detect HTRF signal using EnVision plate reader
Potency is read from the fitted curve at half-maximal effect.

Row | SMILES | activation (cAMP increase) | Potency
1 | CC(C)N=C1CCCC1C(=S)SSC(=S)C1CCCC1=NC(C)C (configuration not stated) | -39.5% | 
2 | CSc1ncccc1C(=O)N1CCCC(Nc2ccc(F)c(F)c2)C1 (configuration not stated) | 16.5% | 
3 | O=C(NC(=S)Nc1ccccc1C(=O)O)c1ccc(-c2ccc(Br)cc2)o1 |  | 14.1 µM (active)
4 | C[C@@H]1CN([C@@H](C)CO)C(=O)c2cc(Br)cnc2O[C@H]1CN(C)Cc1ccc(-c2ccccc2)cc1 | -22.2% | 
5 | CC1(C)CC(=O)C=C(c2ccc(COC(=O)c3cc(F)cc(F)c3)cc2)C1=O | -119% | 
6 | Cn1c(=O)c2c(SCC(=O)NCC3CCCO3)nc(CC(C)(C)C)nc2n(C)c1=O (configuration not stated) |  | 14.1 µM (active)
7 | O=C(COC(=O)c1cncc(Br)c1)Nc1ccc(S(=O)(=O)N2CCOCC2)cc1 | -52.8% | 
8 | Cc1ccc(CCNC(=O)CN2C(=O)CSc3ccc(S(=O)(=O)N4CCOCC4)cc32)cc1 | -42.1% | 
9 | O=C1CCC(=O)N1CCC(=O)N(C(=O)NC1CCCCC1)C1CCCCC1 | 9.55% | 
10 | C=CCn1nc(C(=O)OCC)cc1-c1sc(NC(=O)c2ccccc2)nc1C | -3.53% | 
11 | CC1=C(C(=O)N(C)C)CC(CC(=O)NCCN2CCOCC2)C(=O)N1Cc1ccccc1 (configuration not stated) | -32.8% | 
12 | C=CCn1c2ccccc2c2nnc(SC(CC)C(=O)Nc3nc(C)c(C(=O)OCC)s3)nc21 (configuration not stated) | -52.6% | 
13 | COCOCCn1cc(CN2CCS(=O)(=O)N(Cc3ccc(-c4ccc(OC)cc4)cc3)C(CC(C)C)C2=O)nn1 (configuration not stated) | -115% | 
14 | Cn1c(=O)c2c(ncn2CC(=O)N/N=C/c2cn[nH]c2-c2ccc(F)cc2)n(C)c1=O | 54.2% [at 15.4 µM] | 
15 | COc1ccccc1C(=O)NC(=S)Nc1ccc(N2CCOCC2)cc1 | -479% | 
16 | COc1cccc(NC(=O)CN(C)C(=O)c2cc(Cl)nc3ccccc23)c1 | -159% | 
17 | Cc1ccc(C(=O)OCC(=O)NC2CCCCCCC2)cc1C | -30.5% | 
18 | COc1ccc(OC)c(C(=O)NC2CCCc3c2cnn3-c2cc(C)cc(C)c2)c1 (configuration not stated) | -55.3% | 
19 | COc1cccc(OCC(=O)NCCS(=O)(=O)N2CCN(c3ccccc3)CC2)c1 | -6.99% | 
20 | COC(=O)C[C@H]1C[C@@H]2c3cc(N(C)C)ccc3O[C@@H]2[C@H](CO)O1 | -18.9% | 
21 | COc1cc2ccc(C(C)=O)c(O)c2cc1OC | 15.1% | 
22 | CCOC(=O)C=Cc1ccc(C(=O)OCC)[nH]1 | -46.9% | 
23 | CCc1ccccc1NC(=O)CN1CCN(C(=O)c2cc(C3CC3)nn2-c2ccccc2)CC1 | -23.3% | 
24 | COc1ccc([C@H]2N[C@]3(CCCN(CC4CCCCC4)C3=O)[C@H]3C(=O)N(C)C(=O)[C@@H]23)cc1 | 0.0546% | 
25 | COc1cc2c(cc1OC)CN(C(C)C(=O)Nc1cccc(S(=O)(=O)N3CCOCC3)c1)CC2 (configuration not stated) |  | 10 µM (active)
26 | CCCc1nc(SCC(=O)N2CCCC2)c2c(=O)n(C)c(=O)n(C)c2n1 | 26% | 
27 | COc1ccc(C(=O)NC(C)CCc2ccccc2)c(OC)c1 (configuration not stated) | 17.8% | 
